An excerpt weighted towards active compounds, which were near 10% of everything screened.
HP1b binding inh – inhibitors of HP1-beta chromodomain binding to methylated histone tails; Potency, µM (top dose mostly 114 µM), for inactives: top-dose activity change, negative = inhibition, hits mostly inhibitors; AID 540317; AlphaScreen HP1-beta / biotin-H3K9me3 peptide binding; 390,000 compounds, 0.56% hits; also: potency is read from the fitted curve at half-maximal effect; nearly all actives have a fitted effect of over 70% in size
Target sequence (P83916 whole entry, looked up): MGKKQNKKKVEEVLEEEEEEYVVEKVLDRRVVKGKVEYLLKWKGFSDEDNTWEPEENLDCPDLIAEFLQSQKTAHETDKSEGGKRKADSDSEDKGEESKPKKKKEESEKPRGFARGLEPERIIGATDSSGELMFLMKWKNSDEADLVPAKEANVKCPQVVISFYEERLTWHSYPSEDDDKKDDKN
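AlphaScreen: HP1-beta (50 nM) preformed 30 min with biotin-H3(1-18)K9me3 peptide (50 nM) in PBS pH 7.4, 0.01% Tween-20. Compound added for 30 min at RT, then streptavidin donor/nickel chelate acceptor beads (10 ug/mL) for 30 min.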
JMJD2A Tudor inh – blocks the human JMJD2A Tudor domain; Potency, µM (series often up to 114 µM), inactives show at the highest dose activity change, negative = inhibition, hits mostly inhibitors; AID 504339; AlphaScreen JMJD2A-Tudor / H3K4me3 peptide binding; 390,000 compounds, 4.4% hits; also: potency is read from the fitted curve at half-maximal effect; % is scaled to controls: 0 for no effect and ±100 for the full control effect; nearly all actives have a fitted effect of over 50% in size
Six1-Eya2 inh – inhibitors of human Six1/Eya2 interaction; Q15475+O00167; AlphaScreen GST-Six1/His-Eya2 binding, biochemical; active compounds read low; activity change, % (no concentration beside the values); 360,000 compounds, 0.56% hits; AID 651725; in the data active = activity change below about -65%; inconclusive = mostly about -30% to -63%; also: % is scaled to controls: 0 for no effect and ±100 for the full control effect
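AlphaScreen luminescence read after one hour at 37 °C in darkness. Pin-transferred compounds met GST-Six1 and His-Eya2 protein (5X stock 250 nM/500 nM) plus glutathione donor and Ni-chelate acceptor beads (5X, 50 ug/mL).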
BAZ2B inh – blocks human BAZ2B | Q9UIF8 | AlphaScreen BAZ2B-H3K14Ac peptide displacement | Potency, µM (titrated, usually from 114 µM), inactives show at the highest dose activity change, negative = inhibition, hits mostly inhibitors | 360,000 compounds, 4.4% hits | AID 504333; also: potency is read from the fitted curve at half-maximal effect; % is scaled to controls: 0 for no effect and ±100 for the full control effect; nearly all actives have a fitted effect of over 60% in size
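AlphaScreen displacement of biotin-H3(5-23)K14Ac peptide (50 nM final) from BAZ2B (50 nM final) in PBS pH 7.4, 0.01% Tween-20; complex preformed 30 min RT, then compounds (top 110 uM) 30 min RT, beads 20 min dark.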
G9a block – G9a (human) methyltransferase inhibition | Q96KQ7 | G9a H3K9 monomethylation, AlphaScreen, 2 h | Potency, µM (highest dose often 102 µM), for inactives: at the highest dose activity, negative = inhibition, usual class: inhibitors | 350,000 compounds, 8.8% hits; also: potency is read from the fitted curve at half-maximal effect; % is scaled to controls: 0 for no effect and ±100 for the full control effect; nearly all actives have a fitted effect of over 75% in size
Target sequence (Q96KQ7 913-1193 limits assumed): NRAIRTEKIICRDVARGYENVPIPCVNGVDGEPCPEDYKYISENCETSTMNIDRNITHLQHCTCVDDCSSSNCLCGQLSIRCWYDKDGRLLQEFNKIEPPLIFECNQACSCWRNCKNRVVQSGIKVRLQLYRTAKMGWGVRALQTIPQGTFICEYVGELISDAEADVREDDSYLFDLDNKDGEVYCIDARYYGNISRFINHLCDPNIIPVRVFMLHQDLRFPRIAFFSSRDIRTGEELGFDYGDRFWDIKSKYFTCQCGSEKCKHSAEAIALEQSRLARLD
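G9a (20 nM) was preincubated 15 min with compound, then reacted 2 h at room temperature with 500 nM biotin-H3K9 peptide and 20 µM SAM. Monomethyl-H3K9 detected by AlphaScreen using anti-H3K9me1 antibody.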
CtBP-E1A blk – inhibitors of CtBP/E1A interaction. AlphaScreen GST-E1A/His-CtBP binding, 1536-well; active compounds read low. activity change, % (test concentration not listed). 340,000 compounds, 0.49% hits; in the data active = activity change below about -65%; inconclusive = mostly about -30% to -63%; also: % is scaled to controls: 0 for no effect and ±100 for the full control effect
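Steps: dispense buffer (Tris pH 8.0, NaCl 300 mM, TCEP 1 mM, BSA, Tween 20); add 5X protein mix (GST-E1A, His-CtBP, 125 nM each); pin 23 nL compound; 2 h at 37 °C, dark; add 5X beads (50 ug/mL); 1 h; read.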
* hit, by the source's call; u = inconclusive; x = no result given; [ ] = dose if it differs, or a comment. Unless noted, calls follow the shape of the dose curve; as a rule, active = well fitted inhibition curve with a large enough effect; inconclusive = small, poorly fitted or top-dose-only effect; inactive = no such curve, though single readings can be large or run the other way.

SMILES	HP1b binding inh	JMJD2A Tudor inh	Six1-Eya2 inh	BAZ2B inh	G9a block	CtBP-E1A blk
O=C(NCCN1C(=O)S/C(=C\c2cccnc2)C1=O)C1=NN(c2ccccc2)C(=O)CC1	-29%	3.5µM*	-29	-11%	-1%[59 µM]	u
COc1ccc(N2CCN(CCCNC(=O)Cn3c(-c4cccs4)cc4ccccc43)CC2)cc1	-31%	18µM*	x	u	10µM*	x
Cc1c(Cl)cccc1NC(=O)CNC(=O)CCCc1nc2ccccc2c(=O)[nH]1	27%	-3%	4	14%	45µM*	-15
CCCCC(c1nnnn1CCOC)N1CCN(c2cccc(OC)c2)CC1 (centres undefined)	14%	1%[11.4 µM]	-1	50µM*	45µM*	-9
COc1ccc(CCNC(=O)c2ccc3[nH]c(C)c(C)c3c2)cc1OC	-35%	u	x	u	u	x
Nc1ccc(S(=O)(=O)Nc2cccc3cccnc23)cc1	x	-12%	x	x	x	x
Cc1noc2nc(C(=O)O)nc(N3CCCCC3)c12	7%	40µM*	x	u	13µM*	x
CCOc1cc(C=NN2CCCCCC2)ccc1O	u	50µM*	-14	x	x	-3
CCc1cc(C(=O)N2CCCC(C(=O)c3cccc4ccccc34)C2)n(C)n1 (centres undefined)	31%	-9%	5	0%	3%	-25
CCCCc1ccc(/C=C2\C(=O)c3ccccc3C(O)=C2C(=O)OCC)cc1	x	x	x	22µM*	6.3µM*	x
Nc1[nH]c(C(=O)c2ccccc2)c(-c2ccc(Cl)cc2Cl)c1C(=O)NCCc1c[nH]c2ccccc12	x	x	-13	x	x	-10
CCN(CC(=O)Nc1ccc(OC)cc1)CC(=O)Nc1ccc2c(c1)OCO2	32%	-10%	-10	7%	u	1
CN(C)CCC(=O)c1cccc(Br)c1	u	-22%	3	-22%	2µM*	x
CN1/C(=C\C=C2/SC(=S)N(CC(=O)O)C2=O)C(C)(C)c2ccccc21	35µM*	u	u	28µM*	18µM*	-29
FC(F)(F)c1ccccc1/C=N/n1c(COc2ccccc2)n[nH]c1=S	u	u	4	u	20µM*	0
CCOc1cccc(-c2cc(C(=O)N3N=C(C)CC3(O)C(F)F)c3ccccc3n2)c1 (centres undefined)	24%	-33%	2	-13%	9%	11
CCOC(=O)c1c(NC(=O)CSc2nnnn2-c2ccccc2)sc2c1CC(C)(C)NC2(C)C	-5%	u	-9	71µM*	x	-2
C=CCc1ccccc1OCC(O)CN1CCOCC1 (centres undefined)	45%	-15%	29	x	x	24
Cc1cccc(N2C(=O)CCC2=O)c1	41%	18%[57.1 µM]	7	-2%	15%[59 µM]	-1
CC1CCC(NC(=O)CN2C(=O)NC3(CCCCCC3)C2=O)CC1 (centres undefined)	39%	-7%	3	2%	12%[12.7 µM]	9
CCOC(=O)CCCCC(=O)c1[nH]c(=O)[nH]c1Cn1cnc2ccccc21	-11%	u	3	35µM*	u	-22
CC(C)C[C@@H](CNCC(=O)[C@H](CC(C)C)NC(=O)c1[nH]cnc1C(=O)N[C@@H](C)CN)NC(=O)c1nc[nH]c1C(=O)N[C@@H](CC(=O)O)C(=O)O	60%	50µM*	-1	x	x	-7
CCOc1ccccc1C=NN1CCCCCC1	u	45µM*	-23	x	x	-11
CCCNC(=O)CSc1c(CCC)cnc2c1c(=O)n(C)c(=O)n2C	37%	-15%	x	1%	-14%[59 µM]	x
CCOc1ccccc1CNCc1cccn1-c1nnc(N2CCN(c3ccccc3)CC2)s1	-21%	u	x	u	14µM*	x
SMILES	HP1b binding inh	JMJD2A Tudor inh	Six1-Eya2 inh	BAZ2B inh	G9a block	CtBP-E1A blk
Cc1cc2nc(C)c(=O)n(C)c2cc1C	10%	35µM*	-6	4%	7%[59 µM]	1
O=C(CSc1nnc(NC2CCCCC2)s1)N1CCOCC1	44%	3%	0	2%	u	9
Oc1ccc(Br)cc1/C=N/N1CCN(Cc2cccc3ccccc23)CC1	-2%	u	-3	-39%	x	x
COc1ccc(C(=O)NNC(=O)c2ccccn2)cc1	38%	8%	-9	-3%	-1%	x
CC1CCC(NCC(=O)Nc2cccc(S(N)(=O)=O)c2)CC1 (centres undefined)	-31%	22µM*	2	79µM*	10µM*	-5
COc1ccc(CC(=O)Nc2nnc3n2CCS3)cc1	17%[57 µM]	56µM*	x	u	u	x
Cc1nc2ccccc2c(=O)n1/N=C/c1ccccc1O	36%	-12%	-27	-7%	x	u
COc1ccc(S(=O)(=O)N2CCCCC2)cc1NC(=O)CCc1nc2ccccc2c(=O)[nH]1	10%	-12%	-20	-20%	u	-16
OC(COC(c1ccccc1)c1ccccc1)CN1CCN(c2cccc(Cl)c2)CC1 (centres undefined)	30%	-28%	-13	-13%	-23%	-12
CCN(CC)S(=O)(=O)c1ccc2c(c1)nc(SCn1nnc3ccccc3c1=O)n2CC	18%	-11%	6	13%	45µM*	3
Cc1ccc(Nc2nc(C(=O)NCCCN3CCOCC3)cs2)cc1	12%	u	-3	9%	89µM*	-14
S=C1NCCc2ccc(Cl)cc2C1c1ccccc1Cl (centres undefined)	-27%	u	-7	45µM*	u	-1
CCOC(=O)c1sc2cccc(F)c2c1S(=O)(=O)NCc1ccccc1Cl	86%	-21%	x	-1%	u	x
Cc1ccccc1C(=O)NCC(c1ccc(N(C)C)cc1)N1CCCC1 (centres undefined)	-19%	u	x	u	-35%[59 µM]	x
O=C(N/N=C1/CC2C=CCC12)c1cccs1 (centres undefined)	46%	5%	0	-20%	-20%	5
O=C(C[n+]1ccccc1)c1ccc(NC(=O)c2ccccc2)cc1	16%	u	9	-12%	16µM*	12
COc1ccc(OC)c(NC(=O)CN2C(=O)NC3(CCCc4ccccc43)C2=O)c1 (centres undefined)	22%	-27%	-1	-28%	u	-6
COc1ccc(/C=C/C(=O)Nc2nc(N)n(-c3ccccc3)n2)cc1	36%	-19%	-4	50µM*	22%[59 µM]	0
CC1CCCC/C1=N\NS(=O)(=O)c1ccc(Br)cc1 (centres undefined)	47%	-2%	-1	-5%	3.5µM*	7
CC(C)N1CCN(Cc2cn[nH]c2C2CCCCC2)CC1CCO (centres undefined)	26%	-15%	11	3%	x	0

Screening data: PubChem, National Center for Advancing Translational Sciences (NCATS)
